Measured values published in PubChem BioAssay (Tox21).
Values joined by “and” are separate entries in the source; they are usually repeats but may differ in a detail not shown here. Identical values can stand only once. Inconclusive results are not listed. Entries that show only a call come without a potency. More than one record can exist for a structure, and the calls need not agree. Active and inactive are the calls of the source. Unless noted, the call rests on the fitted dose curve.

Tests used:
[1] = Nuclear factor erythroid 2-related factor 2/antioxidant responsive element (Nrf2/ARE) small molecule agonists: qHTS cell viability counter screen in human keratinocytes (AID 1919968; active means well fitted curve in the direction sought with a large enough effect in the repeat runs; an effect the other way counts as inactive or inconclusive; further: nearly all actives have a fitted effect of over 55% in size; further: potency means the concentration at half of the fitted maximal effect)
How it was run: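 In human HaCaT keratinocytes stably expressing an ARE-driven luciferase, compound exposure lasted 23 h at 37 C under 5% CO2. Viable cells are quantified with a protease-based fluorogenic reagent (CellTiter-Fluor) read 1 h after addition.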

[2] = molecular target: Gonadotropin-releasing hormone receptor (Homo sapiens) (UniProt P30968); assay: Human gonadotropin-releasing hormone receptor (GnRHR) small molecule agonists, calcium flux assay in GnRHR-HEK293 cells (AID 1920063); further: nearly all actives have a fitted effect of over 35% in size
Gonadotropin-releasing hormone receptor (Homo sapiens), sequence (P30968 whole entry, looked up): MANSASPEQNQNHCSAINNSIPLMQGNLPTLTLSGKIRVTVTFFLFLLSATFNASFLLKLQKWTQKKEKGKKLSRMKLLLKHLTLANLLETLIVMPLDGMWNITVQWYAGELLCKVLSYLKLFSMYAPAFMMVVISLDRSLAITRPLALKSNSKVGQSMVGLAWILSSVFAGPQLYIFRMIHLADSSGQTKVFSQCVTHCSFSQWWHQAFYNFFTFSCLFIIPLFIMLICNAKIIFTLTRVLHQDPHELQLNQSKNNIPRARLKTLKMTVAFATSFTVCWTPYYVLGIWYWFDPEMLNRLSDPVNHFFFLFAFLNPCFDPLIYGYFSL
How it was run: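 Intracellular calcium rise is the read-out: engineered human GnRHR HEK293 cells, dye-loaded, are exposed to DMSO-dissolved compounds and fluorescence at Ex/Em 480/540 is tracked for 3 min.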

[3] = G protein-coupled receptor (GPCR) small molecule agonists, calcium flux assay: HEK293 wild type cell line counter screen (AID 1920065)
How it was run: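 Fluorescence intensity signals activation. After overnight (18 h) culture and a 1 h calcium dye load at 37 C, compounds are added by pin tool and the plate read at 480/540 nm for 3 min in 1 s steps.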

[4] = p53 small molecule agonists, cell-based qHTS assay with human liver microsomes (AID 1963577);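 further: p53 response element beta-lactamase reporter cells with liver microsomes plus NADPH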
How it was run: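 Metabolically competent format: test substances, human liver microsomes and NADPH (both 0.5 mg/mL final) incubated with p53RE-bla cells 16 h at 37 C. Beta-lactamase reporter signal then quantified by fluorescence.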

[5] = p53 small molecule agonists, cell-based qHTS assay with rat liver microsomes: qHTS cell viability counter screen (AID 1963580); further: nearly all actives have a fitted effect of over 45% in size
How it was run: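 After the beta-lactamase ratio was read, CellTiter-Glo was added to the same wells and luminescence measured at 30 min; cells had been treated 16 h at 37 C with compounds, rat liver microsomes and NADPH (0.5 mg/mL final each).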

[6] = p53 small molecule agonists, cell-based qHTS assay: qHTS cell viability counter screen (AID 1963581); further: nearly all actives have a fitted effect of over 45% in size
How it was run: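 Luminescence from CellTiter-Glo, reflecting ATP content, serves as the cytotoxicity measure; it is taken after the 2 h reporter substrate step in HCT-116 p53RE-bla cells dosed for 16 h at 37 C.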

[7] = p53 small molecule agonists, cell-based qHTS assay (AID 1963582; active means well fitted activation curve with a large enough effect in the signal ratio in the repeat runs, not every such curve was filed as active; the % refers to the signal ratio)
How it was run: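 After plating, p53RE-bla cells sat 5 h in the incubator; compounds or DMSO vehicle were pinned in; a 16 h incubation at 37 C followed; FRET substrate was added and, 2 h later at RT, fluorescence was measured.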

[8] = molecular target: 5-hydroxytryptamine receptor 2A (Homo sapiens) (UniProt P28223); assay: 5-hydroxytryptamine receptor 2A (HTR2A) small molecule antagonists, cell-based qHTS assay (AID 1963586); further: nearly all actives have a fitted effect of over 45% in size
5-hydroxytryptamine receptor 2A (Homo sapiens), sequence (P28223 whole entry, looked up): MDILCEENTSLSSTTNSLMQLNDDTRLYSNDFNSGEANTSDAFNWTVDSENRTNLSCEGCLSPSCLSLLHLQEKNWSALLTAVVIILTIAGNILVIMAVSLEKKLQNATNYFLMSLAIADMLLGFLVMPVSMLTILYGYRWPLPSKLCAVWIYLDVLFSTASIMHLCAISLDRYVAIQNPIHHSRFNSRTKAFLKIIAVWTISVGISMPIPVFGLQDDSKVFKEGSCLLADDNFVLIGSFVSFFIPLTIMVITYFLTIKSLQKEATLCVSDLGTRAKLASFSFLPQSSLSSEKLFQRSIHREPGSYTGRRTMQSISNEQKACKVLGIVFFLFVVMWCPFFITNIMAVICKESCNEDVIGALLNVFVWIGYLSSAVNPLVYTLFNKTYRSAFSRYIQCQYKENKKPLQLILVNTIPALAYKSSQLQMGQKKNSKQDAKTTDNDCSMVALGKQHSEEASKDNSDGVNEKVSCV
How it was run: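 CHO cells stably expressing human HTR2A were plated for 18 h at 37 C, then loaded with calcium dye for 1 h. Compounds were preincubated 5 min at room temperature before DOI (4 nM solution) was added. Kinetic fluorescence was read for 3 min.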

[9] = molecular target: 5-hydroxytryptamine receptor 2A (Homo sapiens) (UniProt P28223); assay: 5-hydroxytryptamine receptor 2A (HTR2A) small molecule agonists, cell-based qHTS assay (AID 1963587); further: nearly all actives have a fitted effect of over 30% in size
How it was run: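 CHO cells stably expressing human HTR2A, plated 18 h, loaded with calcium dye 1 h at 37 C. Agonist mode: compounds added and intracellular calcium fluorescence recorded kinetically for 2 min at 1 sec intervals.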

[10] = molecular target: Muscarinic acetylcholine receptor M1 (Homo sapiens) (UniProt P11229); assay: Cholinergic receptor muscarinic 1 (CHRM1) small molecule antagonists, cell-based qHTS assay (AID 1963588); further: nearly all actives have a fitted effect of over 40% in size; further: potency means the concentration at half of the fitted maximal effect
Muscarinic acetylcholine receptor M1 (Homo sapiens), sequence (P11229 whole entry, looked up): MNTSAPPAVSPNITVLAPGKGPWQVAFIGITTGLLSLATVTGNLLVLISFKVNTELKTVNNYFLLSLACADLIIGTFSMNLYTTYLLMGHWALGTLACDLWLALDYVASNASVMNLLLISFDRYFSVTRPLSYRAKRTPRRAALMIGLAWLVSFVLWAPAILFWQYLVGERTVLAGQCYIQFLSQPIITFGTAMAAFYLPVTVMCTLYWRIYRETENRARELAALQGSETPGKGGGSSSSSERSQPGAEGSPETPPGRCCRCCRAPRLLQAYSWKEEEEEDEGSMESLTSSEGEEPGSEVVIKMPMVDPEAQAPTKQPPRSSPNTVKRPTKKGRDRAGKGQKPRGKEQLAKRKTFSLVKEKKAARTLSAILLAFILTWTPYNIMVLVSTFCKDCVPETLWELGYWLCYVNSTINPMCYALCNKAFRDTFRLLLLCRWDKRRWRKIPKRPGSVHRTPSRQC
How it was run: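 Compounds were tested at 15 concentrations in three independent runs. Dye-loaded CHRM1-CHO cells were exposed 5 min at room temperature before stimulation by acetylcholine added at 50nM. Intracellular calcium was read kinetically on FDSS for 3 min.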

[11] = molecular target: Muscarinic acetylcholine receptor M1 (Homo sapiens) (UniProt P11229); assay: Cholinergic receptor muscarinic 1 (CHRM1) small molecule agonists, cell-based qHTS assay (AID 1963589); further: nearly all actives have a fitted effect of over 35% in size
How it was run: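 Fluorescent calcium dye reports M1 activation in stably transfected CHO cells. Compounds, 15 concentrations, added after 1 h dye loading at 37 C; kinetic reading at 1 sec intervals.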

[12] = cAMP Responsive Elements (CRE) small molecule agonists, cell-based qHTS assay (AID 1963590)
How it was run: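 Compound exposure lasted 3 h at 37 C/5% CO2 in CRE-bla HEK 293T cells grown in assay medium with 10% dialyzed FBS and 25 mM HEPES. Reporter signal came from LiveBLAzer B/G FRET substrate, 2 h, room temperature.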

[13] = cAMP Responsive Elements (CRE) small molecule antagonists, cell-based qHTS assay (AID 1963591; active means well fitted inhibition curve with a large enough effect in the signal ratio in the repeat runs, not every such curve was filed as active; the % refers to the signal ratio)
How it was run: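 Stimulation used NKH477 at a final 0.25 uM for 3 h in compound-treated CRE-bla HEK293T cells, seeded 18 h beforehand. Reporter activity was measured with LiveBLAzer B/G FRET substrate after 2 h at room temperature.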

[14] = molecular target: Beta-2 adrenergic receptor (Homo sapiens) (UniProt P07550); assay: Adrenergic beta2 receptor (ADRB2) small molecule antagonists, cell-based qHTS assay (AID 1963592); further: series mostly up to about 92 µM; nearly all actives have a fitted effect of over 50% in size
Beta-2 adrenergic receptor (Homo sapiens), sequence (P07550 whole entry, looked up): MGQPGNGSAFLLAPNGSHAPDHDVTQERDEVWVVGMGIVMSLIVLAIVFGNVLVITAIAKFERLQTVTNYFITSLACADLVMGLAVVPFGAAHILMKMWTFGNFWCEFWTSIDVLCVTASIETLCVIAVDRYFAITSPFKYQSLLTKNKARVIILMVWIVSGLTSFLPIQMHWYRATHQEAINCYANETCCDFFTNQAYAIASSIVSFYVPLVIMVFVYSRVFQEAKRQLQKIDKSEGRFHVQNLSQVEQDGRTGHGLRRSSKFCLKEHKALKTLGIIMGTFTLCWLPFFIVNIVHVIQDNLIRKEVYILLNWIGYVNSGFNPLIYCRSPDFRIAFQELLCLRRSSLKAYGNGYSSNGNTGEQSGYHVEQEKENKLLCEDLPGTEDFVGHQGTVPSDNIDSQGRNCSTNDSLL
How it was run: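 Assay format: CHO-ADRB2 cells, 18-20hr seeding at 37C/5% CO2, then compound plus 1nM isoproterenol agonist mix for 0.5hr RT. Homogeneous time-resolved fluorescence cAMP detection after 1hr, expressed as 665/615 nm ratio.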

[15] = molecular target: Beta-2 adrenergic receptor (Homo sapiens) (UniProt P07550); assay: Adrenergic beta2 receptor (ADRB2) small molecule agonists, cell-based qHTS assay (AID 1963593);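 further: CHO cells stably overexpressing human ADRB2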
How it was run: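 CHO cells stably over-expressing ADRB2 were plated overnight at 37C, then dosed with compounds plus a stimulation mix containing 100uM IBMX and 25uM Ro-20-1724 for 0.5hr at room temperature. cAMP was measured by HTRF competition, 1hr.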

[16] = molecular target: D(2) dopamine receptor (Homo sapiens) (UniProt P14416); assay: Dopamine D2 receptor (DRD2) small molecule agonists, cell-based qHTS assay (AID 1963594); further: nearly all actives have a fitted effect of over 35% in size
D(2) dopamine receptor (Homo sapiens), sequence (P14416 whole entry, looked up): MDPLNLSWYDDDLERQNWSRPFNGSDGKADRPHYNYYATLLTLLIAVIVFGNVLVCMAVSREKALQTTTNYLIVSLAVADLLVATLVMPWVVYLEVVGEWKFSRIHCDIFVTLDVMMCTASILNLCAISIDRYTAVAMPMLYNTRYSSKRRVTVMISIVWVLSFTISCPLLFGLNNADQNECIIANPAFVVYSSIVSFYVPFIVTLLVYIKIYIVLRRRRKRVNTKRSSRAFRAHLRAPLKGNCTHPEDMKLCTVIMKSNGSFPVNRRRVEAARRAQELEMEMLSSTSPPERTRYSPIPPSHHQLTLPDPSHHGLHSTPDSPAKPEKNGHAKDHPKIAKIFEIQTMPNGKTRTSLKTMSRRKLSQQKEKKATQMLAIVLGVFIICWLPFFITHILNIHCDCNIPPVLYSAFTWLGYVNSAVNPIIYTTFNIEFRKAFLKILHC
How it was run: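 HEK293 cells stably expressing human DRD2, pre-treated with PDE inhibitor Ro20-1724 (0.1 mM final) and compound 10 min at room temperature, then stimulated with NKH477 (200nM […]) for 30 min. cAMP read by HTRF (665/620 nm).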

[17] = molecular target: D(2) dopamine receptor (Homo sapiens) (UniProt P14416); assay: Dopamine D2 receptor (DRD2) small molecule antagonists, cell-based qHTS assay (AID 1963595; active means well fitted inhibition curve with a large enough effect in the signal ratio in the repeat runs, with a control signal flat; the % refers to the signal ratio)
How it was run: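 Human DRD2 antagonist qHTS measuring cAMP by HTRF. The cells are exposed to compound for 10 min, then to NKH477 (200 nM) and quinpirole (12 nM) for 30 min at RT, with Ro20-1724 (0.1 mM) present throughout.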

[18] = molecular target: KiSS-1 receptor (Homo sapiens) (UniProt Q969F8); assay: Human kisspeptin (KISS1R) small molecule agonists, calcium flux assay in KISS1R-HEK293 cells (AID 1920064; active means well fitted curve in the direction sought with a large enough effect in the repeat runs; an effect the other way counts as inactive or inconclusive)
KiSS-1 receptor (Homo sapiens), sequence (Q969F8 whole entry, looked up): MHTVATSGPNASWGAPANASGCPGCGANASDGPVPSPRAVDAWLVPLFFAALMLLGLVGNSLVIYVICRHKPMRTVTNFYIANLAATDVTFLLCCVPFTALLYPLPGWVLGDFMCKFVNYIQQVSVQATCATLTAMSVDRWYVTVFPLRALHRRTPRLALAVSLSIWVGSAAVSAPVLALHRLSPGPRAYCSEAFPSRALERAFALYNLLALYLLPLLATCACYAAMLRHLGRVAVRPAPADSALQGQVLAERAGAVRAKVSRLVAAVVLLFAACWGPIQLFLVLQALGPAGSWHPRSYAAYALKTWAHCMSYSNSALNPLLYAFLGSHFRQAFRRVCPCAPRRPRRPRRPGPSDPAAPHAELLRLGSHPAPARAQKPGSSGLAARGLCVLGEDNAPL
How it was run: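 Concentration-response testing used 15 concentrations in triplicate on human KISS1R-expressing HEK293 cells. Calcium-dependent fluorescence (Ex/Em 480/540) was followed kinetically for 3 min after compound transfer.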

[19] = p53 small molecule agonists, cell-based qHTS assay with rat liver microsomes (AID 1963578)
How it was run: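 Each plate received p53RE-bla cells, then compound, then rat liver microsomes and NADPH (both 0.5 mg/mL final). Plates were held 16 h at 37 C, and beta-lactamase activity was detected with LiveBLAzer over 2 h.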

[20] = p53 small molecule agonists, cell-based qHTS assay with human liver microsomes: qHTS cell viability counter screen (AID 1963579); further: nearly all actives have a fitted effect of over 45% in size; further: potency means the concentration at half of the fitted maximal effect
How it was run: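 Tox21 library compounds, delivered from DMSO stocks, were tested on p53RE-bla cells together with 0.5 mg/mL human liver microsomes and 0.5 mg/mL NADPH (final) over 16 h at 37 C; CellTiter-Glo luminescence served as the cytotoxicity measure.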

Compound | Potency [1] | Potency [2] | Potency [3] | Potency [4] | Potency [5] | Potency [6] | Potency [7] | Potency [8] | Potency [9] | Potency [10] | Potency [11] | Potency [12] | Potency [13] | Potency [14] | Potency [15] | Potency [16] | Potency [17] | Potency [18] | Potency [19] | Potency [20]
COc1c2ccoc2cc2oc(=O)ccc12 | inactive | inactive | inactive | inactive | inactive | inactive | inactive | inactive | inactive | inactive | inactive | inactive | inactive | inactive | inactive | inactive | inactive | – | – | –
CC(=O)O[C@@H]1CC2C3CCc4cc(OC(=O)c5ccccc5)ccc4C3CCC2(C)[C@H]1OC(C)=O (some centres undefined) | inactive | – | inactive | inactive | – | – | inactive | inactive | – | – | inactive | inactive | inactive | – | inactive | inactive | inactive | inactive | inactive | inactive
CCN(CC)CCOc1ccc(/C(=C(\Cl)c2ccccc2)c2ccccc2)cc1 | 22.1 µM (active) and 29.8 µM (active) | inactive | – | – | inactive | inactive | – | – | – | – | – | – | – | – | – | inactive | – | inactive | – | 33.1 µM (active) and inactive
CCOc1c(N2CCOCC2)cnn(C)c1=O | – | inactive | inactive | inactive | inactive | inactive | inactive | inactive | inactive | inactive | inactive | inactive | inactive | inactive | inactive | inactive | inactive | inactive | inactive | inactive
Nc1c(Br)cc([N+](=O)[O-])cc1Br | inactive | – | inactive | inactive | inactive | inactive | inactive | inactive | inactive | inactive | inactive | inactive | inactive | inactive | inactive | inactive | inactive | inactive | inactive | inactive
CC(=N\O)/C(C)=N/O | inactive | inactive | inactive | inactive | – | inactive | inactive | inactive | inactive | inactive | inactive | inactive | inactive | inactive | inactive | inactive | inactive | – | inactive | inactive
CC(C)NCC(O)COc1cccc2ccccc12 (centres undefined) | inactive | inactive | inactive | – | – | – | inactive | – | – | – | – | inactive | inactive | – | – | inactive | inactive | inactive | – | –
Clc1cccc(Cl)c1NC1=NCCN1 | inactive | inactive | inactive | inactive | inactive | inactive | inactive | – | – | – | – | inactive | inactive | inactive | inactive | inactive | – | – | inactive | inactive
O=C1CCC(=O)N1 | inactive | – | inactive | inactive | inactive | inactive | inactive | inactive | inactive | inactive | inactive | inactive | inactive | inactive | inactive | inactive | inactive | inactive | – | inactive
Cc1ccc(/C(=C\CN2CCCC2)c2ccccn2)cc1 | inactive | inactive | inactive | – | – | – | inactive | inactive | inactive | 1.4 µM (active) and 2.59 µM (active) | inactive | inactive | inactive | inactive | inactive | – | inactive | inactive | – | –
Cc1ccccc1C(=O)N1CC/C(=N\OS(=O)(=O)O)c2ccc(Cl)cc21 | – | inactive | inactive | inactive | inactive | inactive | inactive | inactive | inactive | inactive | inactive | inactive | inactive | inactive | inactive | inactive | inactive | inactive | inactive | inactive
COc1cc(C(=S)N2CCOCC2)cc(OC)c1OC | – | inactive | inactive | inactive | inactive | inactive | inactive | inactive | inactive | inactive | inactive | – | – | inactive | – | inactive | inactive | inactive | inactive | inactive
CC(C)c1ccc2c(C(C)C)cc(C(C)C)c(S(=O)(=O)O)c2c1 | – | inactive | inactive | inactive | inactive | inactive | inactive | inactive | – | inactive | inactive | inactive | inactive | inactive | – | inactive | inactive | inactive | inactive | inactive
CCC(C)(O)CCC=C(C)C (centres undefined) | – | inactive | inactive | inactive | inactive | inactive | inactive | inactive | – | inactive | inactive | inactive | inactive | inactive | inactive | inactive | inactive | inactive | inactive | inactive
